Source: PubChem BioAssay (NCATS)
Inconclusive results are not listed. Activity calls are given as the source filed them. Unless noted, calls come from the whole dose curve; as a rule, active = well fitted curve in the direction sought with a large enough effect; inconclusive = small, poorly fitted or top-dose-only effect, or another doubt; inactive = no such curve, though single readings can be large; an effect the other way counts as inactive or inconclusive.

Key:
[1] = system: Zika virus NS2B-NS3 protease (unlinked complex); assay: Primary screen GU Rhodamine qHTS for Zika virus inhibitors: Unlinked NS2B-NS3 protease assay (AID 1347159); note: nearly all actives have a fitted effect of over 60% in size; note: potency is the fitted concentration of half-maximal effect
How it was run: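 Noncovalent NS2B hydrophilic domain–NS3 protease domain complex (25 nM) preincubated 15 min at room temperature with compounds (up to 114 microM) in 10 mM Tris-HCl pH 8.0, 0.01% Tween 20; 1.5 microM Rhodamine110 substrate added, fluorescence change over 15 min fitted to Hill equation.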

[2] = system: Zika virus NS2B-NS3 protease (linked construct); assay: Primary screen NINDS Rhodamine qHTS for Zika virus inhibitors (AID 1347160); note: nearly all actives have a fitted effect of over 55% in size; note: potency is the fitted concentration of half-maximal effect
How it was run: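 Purified linked NS2B-NS3 protease (NS2B hydrophilic domain joined to NS3 protease by flexible linker), 25 nM in 10 mM Tris-HCl pH 8.0, 0.01% Tween 20. Compounds titrated, 15 min preincubation at room temperature; 1.5 microM Rhodamine110 substrate, FITC fluorescence change over 15 min.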

[3] = Primary qHTS for inhibitors of nuclear receptor binding SET domain protein 2 (NSD2) in an RCH-ACV wild type WT cells (2C) (AID 1645877); note: nearly all actives have a fitted effect of over 70% in size; note: potency is the fitted concentration of half-maximal effect
[4] = biological target: Glutathione peroxidase 1 (Homo sapiens) (UniProt P07203); assay: Primary qHTS Assay for Inhibitors of Recombinant Selenoprotein Glutathione Peroxidase 1 (GPX1) (AID 1845191); note: nearly all actives have a fitted effect of over 65% in size; note: potency is the fitted concentration of half-maximal effect
Sequence of Glutathione peroxidase 1 (Homo sapiens) (P07203 whole entry, looked up): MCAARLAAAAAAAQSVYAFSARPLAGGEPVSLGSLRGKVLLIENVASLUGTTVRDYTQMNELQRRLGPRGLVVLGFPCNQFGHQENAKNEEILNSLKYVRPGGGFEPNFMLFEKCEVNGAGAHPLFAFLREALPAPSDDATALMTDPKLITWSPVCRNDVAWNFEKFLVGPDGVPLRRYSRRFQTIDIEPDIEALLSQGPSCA
How it was run: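 Recombinant GPX1 (10 nM final) was preincubated with compound for 30 min at room temperature, then reacted with 1 mM GSH, 0.5 mM CHP, 0.5 mM NADPH and 100 nM glutathione reductase; NADPH fluorescence (340/450 nm) was read at 0 and 15 min.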

HaCat [5] = assay: Cytotoxic Profiling of Annotated Libraries Using Quantitative High-Throughput Screening (AID 1296008); details: Five cell lines viability, CellTiter-Glo ATP luminescence, 48-72 h; max response: stronger effect = lower value; note: nearly all actives have a fitted effect of over 60% in size; note: potency is the fitted concentration of half-maximal effect; for max response: % is set by controls: 0 for no effect and ±100 for the full control effect
How it was run: (§1)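 Compounds were pin-transferred onto cells and incubated 48 or 72 hr at 37 degree Celsius, 95% humidity. CellTiter-Glo was added, plates sat 10 min at room temperature, then ATP-coupled luminescence was imaged as the viability read-out.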

KB-3-1 = assay: as above; details: Five cell lines viability, CellTiter-Glo ATP luminescence, 48-72 h; max response: stronger effect = lower value
How it was run: as §1

CRL-7250 = normal cell line; assay: qHTS assay to identify novel small-molecules to repurpose for Merkel cell carcinoma treatment (AID 1296009); details: MCC and control cell lines, CellTiter-Glo viability, 72 h; series mostly up to 92 µM; note: nearly all actives have a fitted effect of over 60% in size
How it was run: (§2)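 qHTS format: cells treated with library compounds in DMSO across 8 (NPC) or 11 (MIPE) concentrations. Readout after 72 hr at 37 degree celsius was CellTiter-Glo luminescence.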

SKOV3 = assay: Primary qHTS to identify gynecologic anti-cancer compounds using libraries of approved drugs and bioactive compounds (AID 1345084); details: Gynecologic cancer cell panel viability, ATPlite luminescence, 48 h; series mostly up to 57.5 µM; note: nearly all actives have a fitted effect of over 55% in size; note: potency is the fitted concentration of half-maximal effect
How it was run: (§3)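 Cells, 1,000 per well, were allowed to settle for 16 h at 37 C before compound addition. Five concentrations were tested for 48 h, and viability was read by ATPlite luminescence after 15 min at room temperature.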

[6] = P-glycoprotein substrates identified in KB-8-5-11 adenocarcinoma cell line, qHTS therapeutic library screen (AID 1346987); note: nearly all actives have a fitted effect of over 65% in size; note: potency is the fitted concentration of half-maximal effect
How it was run: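 Steps: plate 500 KB-8-5-11 cells/well in DMEM + 10% FCS (colchicine removed); pin compounds in dose-response; incubate 72 h, 37 degree C, 5% CO2; add CellTiter-Glo, 5 min; read luminescence.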

HACAT [7] = assay: qHTS assay to identify novel small-molecules to repurpose for Merkel cell carcinoma treatment (AID 1296009); details: MCC and control cell lines, CellTiter-Glo viability, 72 h; at 44.8 µM (top of the series) unless noted; note: nearly all actives have a fitted effect of over 60% in size
How it was run: as §2

HeLa = assay: Primary qHTS to identify gynecologic anti-cancer compounds using libraries of approved drugs and bioactive compounds (AID 1345084); details: Gynecologic cancer cell panel viability, ATPlite luminescence, 48 h; series mostly up to 57.5 µM; note: nearly all actives have a fitted effect of over 55% in size; note: potency is the fitted concentration of half-maximal effect
How it was run: as §3

[8] = biological target: Cytochrome P450 2D6 (Homo sapiens) (UniProt P10635); assay: Cytochrome P450 family 2 subfamily D member 6 (CYP2D6) small molecule antagonists: luciferase biochemical (cell-free) qHTS assay (AID 1645840; active = well fitted curve in the direction sought with a large enough effect in the repeat runs; an effect the other way counts as inactive or inconclusive; note: nearly all actives have a fitted effect of over 55% in size; note: potency is the fitted concentration of half-maximal effect)
Sequence of Cytochrome P450 2D6 (Homo sapiens) (P10635 whole entry, looked up): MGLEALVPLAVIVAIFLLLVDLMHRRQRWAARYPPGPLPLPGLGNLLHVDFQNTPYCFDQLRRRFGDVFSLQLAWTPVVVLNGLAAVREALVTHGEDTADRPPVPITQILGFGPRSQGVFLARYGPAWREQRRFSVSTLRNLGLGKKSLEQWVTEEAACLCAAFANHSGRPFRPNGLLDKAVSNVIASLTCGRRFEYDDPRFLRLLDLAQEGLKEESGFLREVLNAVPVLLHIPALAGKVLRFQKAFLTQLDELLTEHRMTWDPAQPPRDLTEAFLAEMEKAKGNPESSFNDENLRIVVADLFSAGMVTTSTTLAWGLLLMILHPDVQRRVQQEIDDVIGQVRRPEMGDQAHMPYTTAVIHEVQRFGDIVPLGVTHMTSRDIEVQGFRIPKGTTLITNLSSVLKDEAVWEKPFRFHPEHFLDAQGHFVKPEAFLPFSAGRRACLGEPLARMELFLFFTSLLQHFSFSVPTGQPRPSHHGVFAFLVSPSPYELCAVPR
How it was run: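 P450-Glo luminescent screen: recombinant CYP2D6 enzyme–proluciferin substrate mix preincubated with compound 10 min at room temperature, then NADPH regeneration added for 1 h at room temperature. Detection reagent added for 20 min; luciferin light read as relative luminescence units.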

[9] = biological target: Cytochrome P450 2C9 (Homo sapiens) (UniProt P11712); assay: Cytochrome P450 family 2 subfamily C member 9 (CYP2C9) small molecule antagonists: luciferase biochemical (cell-free) qHTS assay (AID 1645842; active = well fitted curve in the direction sought with a large enough effect in the repeat runs; an effect the other way counts as inactive or inconclusive)
Sequence of Cytochrome P450 2C9 (Homo sapiens) (P11712 whole entry, looked up): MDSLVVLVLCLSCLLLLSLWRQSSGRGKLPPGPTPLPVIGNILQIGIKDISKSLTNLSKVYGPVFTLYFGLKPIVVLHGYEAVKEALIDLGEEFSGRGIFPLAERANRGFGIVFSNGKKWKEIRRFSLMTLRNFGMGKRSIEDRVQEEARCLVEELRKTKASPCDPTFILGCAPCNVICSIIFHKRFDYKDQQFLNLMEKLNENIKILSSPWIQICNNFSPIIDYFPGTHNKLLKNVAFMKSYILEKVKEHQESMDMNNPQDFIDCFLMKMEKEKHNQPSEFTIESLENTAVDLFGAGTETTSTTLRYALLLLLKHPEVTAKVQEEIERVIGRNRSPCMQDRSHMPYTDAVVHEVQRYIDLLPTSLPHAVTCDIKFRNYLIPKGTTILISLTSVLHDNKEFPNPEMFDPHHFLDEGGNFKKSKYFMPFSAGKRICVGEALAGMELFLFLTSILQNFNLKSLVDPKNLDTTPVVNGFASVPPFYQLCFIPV
How it was run: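 Luminescence, after 20 min with luciferin detection reagent, reflected CYP2C9 turnover during a 1 h NADPH-driven reaction at 37C. Enzyme-substrate mix contained 0.4% bovine serum albumin and was preincubated with compound 10 min at room temperature.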

[10] = P-glycoprotein substrates identified in KB-3-1 adenocarcinoma cell line, qHTS therapeutic library screen (AID 1346986); note: nearly all actives have a fitted effect of over 60% in size
How it was run: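 Resistance attributable to P-gp was assessed by comparing AC50 in KB-8-5-11 with parental KB-3-1 and by tariquidar reversal. Cells were exposed 72 h and viability read by CellTiter-Glo.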

[11] = Cytotoxicity counterscreen for inhibitors of SARS-CoV-2 cell entry (AID 1645845; calls by dose curve; note: nearly all actives have a fitted effect of over 50% in size)
How it was run: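 Expi293F/hACE2 cells seeded overnight; cpd pin-transferred in DMSO, 1 h preincubation, + media, 48 h 37 C 5% CO2; ATPLite 1step luminescence; normalized to cells and no cells.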

COc1ccc2c3c4n(c2c1)[C@@H](C=C(C)C)OOC(C)(C)C[C@@H]4N1C(=O)[C@@H]2CCCN2C(=O)[C@]1(O)[C@H]3OCC=C(C)C
inactive: Potency [1] | Potency [2] | Potency [3] | Potency [4] | max response (HaCat [5]) -11% | max response (KB-3-1) 8.3% | Potency (CRL-7250) | Potency (SKOV3)

COC(=O)[C@]12CCCC(C)(C)C1CCc1cc(C(C)C)c(O)c(O)c12 (some centres undefined)
active: Potency [1] 4.47 µM | Potency [2] 14.1 µM
inactive: Potency [6] | Potency [4] | outcome (HaCat [5]) | max response (KB-3-1) -12.9% | outcome (HACAT [7]) | Potency (HeLa) | Potency (SKOV3)

C=CC/C=C\C/C=C\CCCCCCCc1cc(O)cc(O)c1
inactive: Potency [6] | Potency [2] | outcome (HaCat [5]) | max response (KB-3-1) -0.409% | outcome (HACAT [7]) | Potency (HeLa) | Potency (SKOV3)

C/C=C1/CN2CC[C@]34C(=Nc5ccc(OC)cc53)C2C[C@@H]1C4(CO)C(=O)OC (some centres undefined)
inactive: Potency [6] | Potency [1] | Potency [2] | Potency [3] | Potency [4] | outcome (HaCat [5]) | max response (KB-3-1) 0.853% | outcome (HACAT [7]) | Potency (HeLa) | Potency (SKOV3)

C1=C(c2cnc[nH]2)c2ccsc2CC1
inactive: Potency [6] | Potency [1] | Potency [2] | outcome (HaCat [5]) | max response (KB-3-1) -3.3% | outcome (HACAT [7]) | Potency (HeLa)
active: Potency [8] 12 µM | Potency [9] 3.38 µM | Potency [4] 20.2 µM

C/C=C(/C)C1C=CC2CC(C)CC(C)C2C1/C(O)=C1\C(=O)NC(CC(C)(O)C(=O)O)C1=O (centres undefined)
inactive: Potency [6] | Potency [3] | Potency [4] | max response (HaCat [5]) -6.03% | max response (KB-3-1) 4.77% | Potency (CRL-7250) | Potency (HeLa) | Potency (SKOV3)

CC1=CC2(O)/C=C/C(C)(O)C(O)C(O)/C=C/C(=O)OC23C(=O)NC(CC(C)C)C3C1C (centres undefined)
inactive: Potency [10] | Potency [6] | Potency [1] | Potency [3] | Potency [4] | outcome (HaCat [5]) | outcome (KB-3-1) | outcome (HACAT [7]) inactive [at 17.4 µM] | Potency (SKOV3)

C=C1[C@@]23C(=O)O[C@H](C)[C@]24O[C@@]2(C(=C)[C@]5(C=CC(=O)OC5(C)C)CC[C@]32C)[C@H](O)[C@@]1(C)OC4=O
inactive: Potency [6] | Potency [3] | Potency [4] | outcome (HaCat [5]) | max response (KB-3-1) -4.55% | outcome (HACAT [7]) inactive [at 17.4 µM] | Potency (HeLa) | Potency (SKOV3)

CS[C@]1(CO)C(=O)N2[C@H]3C(=CC=C[C@@H]3O)C[C@@]2(SC)C(=O)N1C
inactive: Potency [10] | Potency [6] | Potency [3] | Potency [4] | max response (HaCat [5]) 0.502% | outcome (KB-3-1) | Potency (CRL-7250) | Potency (HeLa) | Potency (SKOV3)

COc1ccc(CN(C(=O)[C@@H](N)Cc2c(C)cc(C(N)=O)cc2C)[C@@H](C)c2ncc(-c3ccccc3)[nH]2)cc1C(=O)O
inactive: Potency [6] | Potency [1] | Potency [2] | Potency [11] | Potency [3] | max response (HaCat [5]) 1.02% | max response (KB-3-1) 2.03% | Potency (HeLa) | Potency (SKOV3)

CC1CCCC(O)CC(=O)Cc2cc(O)cc(O)c2C(=O)O1 (centres undefined)
inactive: Potency [6] | Potency [1] | Potency [2] | Potency [3] | outcome (HaCat [5]) | max response (KB-3-1) 8.3% | outcome (HACAT [7]) | Potency (HeLa) | Potency (SKOV3)

C=CCN1CC[C@]23c4c5ccc(O)c4O[C@H]2[C@@H](O)CC[C@@]3(O)[C@H]1C5
inactive: Potency [6] | Potency [1] | Potency [3] | Potency [4] | max response (HaCat [5]) 3.65% | max response (KB-3-1) 3.34% | Potency (HeLa) | Potency (SKOV3)

C[C@@H]1CCC/C=C/[C@H]2C[C@@H](O)C[C@@H]2[C@@H](O)/C=C/C(=O)O1
active: Potency [6] 0.164 µM | Potency [3] 0.409 µM | Potency (HaCat [5]) 0.259 µM | Potency (KB-3-1) 0.146 µM | Potency (HeLa) 0.501 µM | Potency (SKOV3) 0.355 µM
inactive: Potency [1] | Potency [2]

Cc1c(N2C(=O)[C@@H]3[C@H](O)CCN3C2=O)ccc(C#N)c1Cl
inactive: Potency [6] | Potency [1] | Potency [2] | Potency [8] | Potency [3] | Potency [4] | outcome (HaCat [5]) | max response (KB-3-1) -9.81% | outcome (HACAT [7]) | Potency (HeLa)

CC1(C)C(=O)N(c2ccc(C#N)c(C(F)(F)F)c2)C(=O)N1CCCCO
active: Potency [9] 10.7 µM
inactive: Potency [6] | Potency [1] | Potency [2] | Potency [8] | Potency [3] | Potency [4] | max response (HaCat [5]) -18.8% | max response (KB-3-1) -3.73% | Potency (HeLa) | Potency (SKOV3)

N#CC(O[C@@H]1O[C@H](CO)[C@@H](O)[C@H](O)[C@H]1O)c1ccccc1 (some centres undefined)
inactive: Potency [6] | Potency [1] | Potency [3] | Potency [4] | max response (HaCat [5]) -12% | max response (KB-3-1) 0.785% | Potency (CRL-7250) | Potency (SKOV3)

COC(=O)C1=COC(C)C2CN3CCC4(C(=O)Nc5ccccc54)C3CC12 (centres undefined)
inactive: Potency [6] | Potency [1] | Potency [2] | Potency [3] | max response (HaCat [5]) 2.66% | max response (KB-3-1) -8.2% | Potency (HeLa) | Potency (SKOV3)
